# Laboratory results: the supplement of paper PMC3334620
# In all, about 33,000 sequences were measured (“E-score (-0.5 to 0.5)”: median about -0.036, highest 2% from about 0.37 on). The sample holds the highest values, similar sequences and a random draw of the others, so the mix is not that of the screen.
# Target: T1, Yer064c (UniProt P40041)
# T1 sequence: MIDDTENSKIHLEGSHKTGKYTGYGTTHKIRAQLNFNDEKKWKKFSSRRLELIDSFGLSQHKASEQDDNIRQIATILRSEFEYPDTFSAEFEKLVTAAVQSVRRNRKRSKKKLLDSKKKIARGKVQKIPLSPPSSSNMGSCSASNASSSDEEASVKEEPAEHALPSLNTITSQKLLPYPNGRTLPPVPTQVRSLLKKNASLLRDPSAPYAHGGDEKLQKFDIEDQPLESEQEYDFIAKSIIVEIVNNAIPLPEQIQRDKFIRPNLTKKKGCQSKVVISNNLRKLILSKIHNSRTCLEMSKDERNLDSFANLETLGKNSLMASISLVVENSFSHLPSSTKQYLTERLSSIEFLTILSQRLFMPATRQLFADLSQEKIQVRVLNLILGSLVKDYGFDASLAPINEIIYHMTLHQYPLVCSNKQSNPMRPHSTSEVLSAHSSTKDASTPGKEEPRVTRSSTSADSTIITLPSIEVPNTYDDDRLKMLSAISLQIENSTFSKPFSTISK
# Assay: PBM E-score (8-mer binding enrichment) (E-score (-0.5 to 0.5)); higher = stronger / more preferred TF binding
# Conditions: protein concentration: 200 nM; construct: GST-full length
# Method: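 Universal 'all 10-mer' protein binding microarrays (Agilent AMADID 015681) probed with GST-tagged S. cerevisiae TFs (full-length or DBD) made by in vitro transcription/translation (PURExpress), about 100-200 nM. Bound TF was detected with fluorescent anti-GST. Each ungapped 8-mer (which stands for itself and its reverse complement) is scored by the PBM enrichment score (E-score), a modified Wilcoxon-Mann-Whitney statistic from -0.5 to +0.5, computed with the Universal PBM Analysis Suite. Scale: above 0.35 generally sequence-specific binding.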
row,Sequence,PBM E-score
1,GAATCAAA,0.268
2,ATAAAACC,0.0678
3,AAGTCACT,0.399
4,CCTCATTA,0.0877
5,AATGGCAC,-0.231
6,CCGAGTCA,0.467
7,ATAGAGAC,0.0997
8,CTTTGAGA,0.179
9,ACTAATCT,0.273
10,CAAGATTA,0.199
11,GTTAGTTA,0.165
12,CCATCCCA,0.0189
13,GTGATTAA,0.452
14,TAATGCTA,0.15
15,GGATTCCA,0.0871
16,AATGGAGA,-0.0502
17,AAGCTTGG,-0.0782
18,GAATCAAC,0.358
19,GGCGCGAA,-0.0884
20,CCGACTAC,0.325
21,ATCAGTCC,0.0464
22,AGTCACTA,0.469
23,GGCATACA,-0.226

row,Sequence,PBM E-score
1,GGTACTTA,-0.0396
2,TACTATCA,0.0134
3,GTCACAGA,0.237
4,CTGAGTAA,0.204
5,GTTACTAA,0.184
6,AATGAATC,0.39
7,ACGTCCGG,-0.217
8,AGTCCAGG,0.0238
9,GGCTAGAA,0.00723
10,ATGAGCCC,-0.00355
11,ATCGTCAT,0.0309
12,TATAGTCA,0.467
13,ACGGCGAG,0.0206
14,ACATGAAT,0.175
15,CAGAAGGA,-0.151
16,CGATTCTA,0.0229
17,ACGGCGGA,-0.0257
18,CTCGGAAC,-0.012
19,ATTTGGCG,-0.116
20,AAGCGACT,0.369
21,CATGAATG,0.197
22,AGGTCATG,0.17
23,GAGTCACA,0.493

row,Sequence,PBM E-score
1,AGTCAACA,0.441
2,AATAAGAC,0.175
3,AGAACACA,0.0627
4,CAAAATCC,0.087
5,CTTACTCA,0.373
6,AAGTCACG,0.433
7,CCTCCCCC,-0.224
8,ACGGGCTA,-0.288
9,AGATTCAA,0.314
10,AATGATTC,0.464
11,GGGACTCA,0.405
12,AAGTGACT,0.453
13,CGACTACA,0.351
14,AATCACCG,0.42
15,ACTATCTC,0.212
16,ACCGGCGG,-0.156
17,AGGCCTGC,-0.27
18,GTTTGCTA,0.0898
19,GATAATAA,-0.0817
20,CACCTACG,0.0159
21,AGTGATAC,0.0829
22,ACGTAGTA,-0.0277
23,AACTCTCA,0.0457

row,Sequence,PBM E-score
1,AATTCAAT,0.0175
2,TGTCCAAA,-0.0925
3,AATGAATT,0.0966
4,ACGACTCT,0.404
5,AAGTCATT,0.454
6,GACTCACC,0.478
7,AGGCTACC,-0.0969
8,CAATCGAC,0.0905
9,CGGCTGAA,0.0435
10,CGTGATTA,0.393
11,CATCATGA,0.294
12,ATATATCA,-0.0122
13,ACCTTGGA,-0.0702
14,AGACTACA,0.344
15,TATCATAA,0.0309
16,TAGTCTCA,0.36
17,ACAGGGAG,-0.0887
18,AAACTGAG,0.144
19,CGAATCCG,0.0437
20,GAGCCATA,0.366
21,CGTCATAC,0.192
22,GCAGAACC,-0.118
23,ATATAGTG,0.0402

row,Sequence,PBM E-score
1,CCAGAGGC,-0.335
2,AGTGATTG,0.362
3,ACAATTAA,0.144
4,TGCCCCAA,0.0126
5,ATTCACGG,0.196
6,ATTTGGTG,-0.0429
7,CGTCATAG,-0.0141
8,ACTCAGGC,0.331
9,CGTATCGA,-0.111
10,ACGAATCC,0.171
11,ACGGTATG,-0.0999
12,AACAGCAG,-0.26
13,CCGTACAG,-0.123
14,CAGTCTTA,0.278
15,CCCTTGAA,-0.0587
16,CGTCAACG,0.0184
17,CTAGAGTC,0.366
18,AGGTCATA,0.171
19,ATGAGTTC,0.327
